Screens as filed in PubChem.
The sample as a whole holds a higher share of hits than the screen did.
nsP2pro primary – CHIKV nsP2 protease inhibition, primary qHTS; AID 1964107; Potency, µM (top dose mostly 24.9 µM), hits mostly inhibitors; FRET peptide cleavage, nsP2pro, fluorescence 1 h; 31,000 tested, 1.1% active; further: nearly all actives have a fitted effect of over 60% in size
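FRET cleavage of 2.5 uM peptide 2 by 150 nM CHIKV protease domain at pH 8.0 (Tris, Tween 20). Compounds at 7 concentrations (up to 25 uM) preincubated 15 min. Fluorescence read after 1 h at room temperature.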
CHIKV nsP2 cell – cell-based CHIKV nsP2 protease inhibition, secondary; 450 tested, 10% active; AID 1964100; Potency, µM (doses to about 51.1 µM), hits mostly inhibitors; shares compounds with nsP2pro primary; cell-based CHIKV nsP2 protease reporter assay; further: nearly all actives have a fitted effect of over 70% in size
Target sequence (Q8JUX6 220-798 limits assumed): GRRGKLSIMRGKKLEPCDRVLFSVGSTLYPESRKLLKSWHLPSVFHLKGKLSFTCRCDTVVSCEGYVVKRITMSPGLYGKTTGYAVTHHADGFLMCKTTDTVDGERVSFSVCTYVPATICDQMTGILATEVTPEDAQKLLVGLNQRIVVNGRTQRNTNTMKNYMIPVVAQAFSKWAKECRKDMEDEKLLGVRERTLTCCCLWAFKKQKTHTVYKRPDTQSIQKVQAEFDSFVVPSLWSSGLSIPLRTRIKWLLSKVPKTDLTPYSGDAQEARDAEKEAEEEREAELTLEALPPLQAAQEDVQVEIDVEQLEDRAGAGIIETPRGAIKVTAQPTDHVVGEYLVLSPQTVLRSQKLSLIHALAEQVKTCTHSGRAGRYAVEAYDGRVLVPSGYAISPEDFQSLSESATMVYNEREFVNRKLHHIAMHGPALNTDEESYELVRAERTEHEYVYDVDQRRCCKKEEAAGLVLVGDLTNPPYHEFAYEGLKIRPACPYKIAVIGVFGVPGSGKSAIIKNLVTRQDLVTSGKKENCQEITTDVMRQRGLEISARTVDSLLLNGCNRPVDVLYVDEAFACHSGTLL
NSP2 full ctr – full-length CHIKV NSP2 protease inhibition, selectivity | Full-length CHIKV NSP2 protease enzymatic counterscreen | AID 1964101 | 410 tested, 39% active | Potency, µM (series often up to 50.7 µM), hits mostly inhibitors | shares compounds with nsP2pro primary; further: nearly all actives have a fitted effect of over 65% in size
Furin counter – human furin inhibition, counterscreen for nsP2pro inhibitors. shares compounds with nsP2pro primary. Recombinant human furin enzymatic counterscreen, fluorogenic substrate. Potency, µM (series often up to 50.6 µM), actives largely listed as inhibitors. 410 tested, 6% active
nsP2 NS23 pep – blocks CHIKV nsP2 protease cleavage of endogenous NS2/3 peptide | AID 1964103 | Purified CHIKV nsP2 protease, endogenous NS2/3 peptide cleavage | Potency, µM (titrated, usually from 51 µM), usual class: inhibitors | shares compounds with nsP2pro primary | 410 tested, 34% active; further: nearly all actives have a fitted effect of over 55% in size
Papain cs – selectivity counter-screen for CHIKV nsP2 protease inhibitors: papain; shares compounds with nsP2pro primary; purified papain protease activity, enzymatic inhibition; Potency, µM (titrated, usually from 51 µM), actives largely listed as inhibitors; 410 tested, 5% active
nsP2pro confirm – confirmation of CHIKV nsP2 protease inhibitors. shares compounds with nsP2pro primary. CHIKV nsP2 protease enzymatic activity, qHTS. Potency, µM (titrated, usually from 25.5 µM), actives largely listed as inhibitors. 410 tested, 43% active; further: nearly all actives have a fitted effect of over 75% in size
HCV NS3 counter – HCV NS3/4A protease inhibition, counterscreen; shares compounds with nsP2pro primary; HCV NS3/4A protease biochemical counterscreen; Potency, µM (series often up to 50.9 µM), usual class: inhibitors; 410 tested, 20% active; further: nearly all actives have a fitted effect of over 55% in size
Of the large screens only hits and unclear results are named; the others gave an inactive call (follow-up assays come after a bar, where shown). The call rests on the fitted dose curve.

COc1ncccc1-c1cc2c(ccn2CC2CCN([S+](C)(=O)[O-])CC2)c(N2CCOCC2)n1	none
Oc1ccc(NCc2ccccc2OCc2ccccc2)cc1	nsP2pro primary 3µM | CHIKV nsP2 cell 12µM | NSP2 full ctr inconclusive | Furin counter inactive | nsP2 NS23 pep 18µM | Papain cs inactive | nsP2pro confirm inconclusive | HCV NS3 counter 21µM
O[C@@H]1C[C@@H](c2nc(Cc3ccc(F)cc3Cl)no2)N(Cc2ccc(OC(F)(F)F)cc2)C1	none
N#Cc1ccc(-c2nc(NCc3ccc(-c4ccnc(C(F)(F)F)c4)cc3)c3ccccc3n2)cc1	none
CC(C)(C)OC(=O)N1CCN(c2ccc(NCc3cc(-c4ccc(C#N)cc4)co3)cc2)CC1	none
CC(C)(C)OC(=O)N1CCN(c2ccc(NCc3ccc(-c4ccc(C#N)cc4)o3)nc2)CC1	none
COc1cc(O)c(C(CC(=O)N2CCC(c3ccccc3)CC2)c2ccc(OC)c(OC)c2)c(OC)c1 (stereo unspecified)	none
Cc1ccc(S(=O)(=O)Nc2cnccc2C(=O)Nc2nc(-c3ccccc3Cl)cs2)cc1	none
COCC1CN(Cc2ccc(Br)s2)CC12CCNCC2 (stereo unspecified)	nsP2pro primary inconclusive | CHIKV nsP2 cell inconclusive | NSP2 full ctr inconclusive | Furin counter inactive | nsP2 NS23 pep inconclusive | Papain cs inactive | nsP2pro confirm inconclusive | HCV NS3 counter inconclusive
Cc1ccc(OCCn2c(CCNC(=O)c3ccccc3F)nc3ccccc32)cc1	none
Oc1ccc(NCc2ccccc2OCc2ccc(Cl)cc2)cc1	nsP2pro primary 2.39µM | CHIKV nsP2 cell 11.6µM | NSP2 full ctr 13µM | Furin counter inactive | nsP2 NS23 pep inconclusive | Papain cs inactive | nsP2pro confirm inconclusive | HCV NS3 counter 13µM
O=C1Nc2ccccc2CN(CC2CCCCC2)C12CCNC2 (stereo unspecified)	none
O=C1c2ccccc2C(=O)N1Cc1ccccc1	none
O=C(Nc1ccc(-c2nc3ccccc3[nH]2)cc1)c1ccc2sccc2c1	none
Cc1occc1-c1ccc2ncnc(NCc3ncc[nH]3)c2c1	none
CN(CC1CCCN(CCc2cccc(C(F)(F)F)c2)C1)C(=O)c1ccc2[nH]ccc2c1 (stereo unspecified)	none
COc1cccc(-c2cc(C3CCN(C(=O)Nc4ccccc4C(F)(F)F)CC3)[nH]n2)c1	none
O=C(c1ccoc1)N1CCC(Nc2cccn3ncnc23)CC1	none
Cc1oc(C(C)C)cc1C(=O)N1CC[C@](C)(O)[C@@H](O)C1	none
COc1cccc(C(=O)CCN[C@@H](C)[C@H](O)c2ccccc2)c1	nsP2pro primary 1.57µM | CHIKV nsP2 cell inactive | NSP2 full ctr 5.8µM | Furin counter inactive | nsP2 NS23 pep 10.3µM | Papain cs inactive | nsP2pro confirm 1.26µM | HCV NS3 counter inactive
COc1cccc(CNc2ccc(S(=O)(=O)Nc3ccccn3)cc2)c1O	none
CNC(=O)c1ccc(-c2cnc3cnc(C(=O)N(C)c4ccc(Cl)cc4)cn23)cc1	none
CC1CCCCCCCc2cc(O)cc(O)c2C(=O)O1 (stereo unspecified)	none
Cc1cc(C)nc(NC(=S)N2CCN(c3cc(C(F)(F)F)nc4ccccc34)CC2)c1	none
CC(C)NCCCn1c(Sc2cc3c(cc2I)OCO3)nc2c(N)ncnc21	none
COCC1CCCN(C(=O)c2cc(Cn3c(C)nc4ccccc43)[nH]n2)C1 (stereo unspecified)	none
CCC(=O)N1CCc2sc(C(=O)NCc3ccc4c(c3)OCO4)cc2C1	none
O=C(Nc1ccc(-c2nc3ccccc3[nH]2)cc1)c1ccc2ncccc2c1	none
COc1ccc(-c2c(-c3cc(C(=O)O)ccn3)ncn2C)cc1	none
CC(=O)OC[C@]12C[C@H](O)C(C)=C[C@H]1O[C@@H]1[C@H](O)[C@@H](O)[C@@]2(C)[C@]12CO2	none
CCOc1ccc2ccccc2c1C(C(=O)O)N1CCN(CC2CC2)CC1 (stereo unspecified)	none
O=C(O)C(S)C(S)C(=O)O (stereo unspecified)	nsP2pro primary 8.81µM | CHIKV nsP2 cell inactive | NSP2 full ctr inconclusive | Furin counter inactive | nsP2 NS23 pep inconclusive | Papain cs inconclusive | nsP2pro confirm inconclusive | HCV NS3 counter inactive
CCOC(=O)c1ccc(OCCN2C[C@H](O)[C@@H](O)[C@H](O)[C@H]2CO)cc1	nsP2pro primary inconclusive | CHIKV nsP2 cell inactive | NSP2 full ctr inconclusive | Furin counter 14µM | nsP2 NS23 pep inactive | Papain cs inactive | nsP2pro confirm inconclusive | HCV NS3 counter inactive
CC(C)(C)OC(=O)N1CCN(c2ccc(NCc3coc(-c4ccc(C#N)cc4)c3)cc2)CC1	nsP2pro primary 10µM | CHIKV nsP2 cell inconclusive | NSP2 full ctr inactive | Furin counter inactive | nsP2 NS23 pep inactive | Papain cs inactive | nsP2pro confirm inactive | HCV NS3 counter inconclusive
CC(Cc1ccc(O)c(O)c1)C(C)Cc1ccc(O)c(O)c1 (stereo unspecified)	nsP2pro primary 9.9µM | CHIKV nsP2 cell inactive | NSP2 full ctr 29µM | Furin counter inactive | nsP2 NS23 pep 21µM | Papain cs inactive | nsP2pro confirm 8µM | HCV NS3 counter inactive
O=C(NC1CC1)c1cc2n(n1)CCCN(C(=O)c1ccccc1-c1ccccc1)C2	none
COCCOc1cnc2ccn([C@H](C)c3nnc4c(F)cc(-c5cnn(C)c5)cn34)c(=O)c2c1	nsP2pro primary inconclusive | CHIKV nsP2 cell inactive | NSP2 full ctr inactive | Furin counter inactive | nsP2 NS23 pep inactive | Papain cs inactive | nsP2pro confirm inconclusive | HCV NS3 counter inactive
CCOCCn1c(=O)n(Cc2cc(OC)ccn2)c2cc(C(=O)O)cnc21	none
COc1cccc2c1OCCCN(c1cc(C3CC(O)C3)nc(N)n1)C2 (stereo unspecified)	none
C=C(C=O)[C@]1(O)C[C@@]2(C)C(=CC1=O)C=C[C@H](OC(=O)/C=C/C=C/[C@H](C)CC)[C@@H]2C	none
